{
  "source": "the supplement of paper PMC7156485",
  "note": "Unmarked numbers belong to inactive results.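 Also: TDF is a line of transformed human dermal fibroblasts of mesenchymal origin.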",
  "data": [
    {"test_system": "HCC1569", "experiment": "H1.0 immunofluorescence intensity relative to DMSO (% of DMSO); higher = stronger H1.0 induction, active = 140 or more", "conditions": "concentration: 10 µM; 24 h", "in_short": "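HCC1569 and TDF cells (800 per well, 384-well plates, RPMI with 10% FBS) were treated with compounds at 10 µM for 24 h at 37 °C, in triplicate. Cells were fixed in 3.7% formaldehyde and stained with a rabbit anti-H1.0 antibody, an AlexaFluor 647 secondary and DAPI; six fields per well were imaged at ×10. H1.0 nuclear intensity or cell number is expressed as percent of the plate DMSO control, taking the median of replicates. HCC1569 values were smoothed for positional effects.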", "values": [
      {"smiles": "Cc1cccc(Nc2ccccc2C(=O)O)c1C", "note": "[Mefenamic acid]", "H1.0 immunofluorescence intensity": 90.5},
      {"smiles": "OCC1=CC(O)C2C=COC(OC3OC(CO)C(O)C(O)C3O)C12", "note": "(stereo not given) [Aucubin]", "H1.0 immunofluorescence intensity": 85},
      {"smiles": "CCCCCCCCCCCCCC(=O)NC(C)C(O)c1ccccc1", "note": "[D-erythro MAPP]", "H1.0 immunofluorescence intensity": 94.7},
      {"smiles": "CCCCCCCCCCCCCCCCOCC(COP(=O)([O-])OCC[N+](C)(C)C)OC(=O)NC", "note": "(stereo not given)", "H1.0 immunofluorescence intensity": 101},
      {"smiles": "OCC1OC(n2cnc3c(NC4CCCCC4)ncnc32)C(O)C1O", "note": "(stereo not given) [N6-Cyclohexyladenosine]", "H1.0 immunofluorescence intensity": 92.8},
      {"smiles": "CC(=O)Oc1ccccc1C(=O)Nc1ncc([N+](=O)[O-])s1", "note": "[2-{[(5-nitro-1,3-thiazol-2-yl)amino]carbonyl}phenyl acetate]", "H1.0 immunofluorescence intensity": 103},
      {"smiles": "CN(C)CCC=C1c2ccccc2C=Cc2ccccc21.Cl", "note": "[Cyclobenzaprine hydrochloride]", "H1.0 immunofluorescence intensity": 110},
      {"smiles": "COc1cc2c(cc1OC)-c1cc(=Nc3c(C)cc(C)cc3C)n(C)c(=O)n1CC2.Cl", "note": "[Trequinsin.HCl]", "H1.0 immunofluorescence intensity": 118},
      {"smiles": "Cl.NCCS", "note": "[Cysteamine hydrochloride]", "H1.0 immunofluorescence intensity": 101},
      {"smiles": "CCCCCCCCCCCCCCCC(O)C(N)CO", "note": "(stereo not given) [Dihydrosphingosine]", "H1.0 immunofluorescence intensity": 106},
      {"smiles": "C[C@@H](c1nc(-c2ccc(C#N)cc2)cs1)[C@](O)(Cn1cncn1)c1ccc(F)cc1F", "H1.0 immunofluorescence intensity": 129},
      {"smiles": "Cc1c(C)c2c(c(C)c1OC(=O)CCC(=O)O)CCC(C)(CCCC(C)CCCC(C)CCCC(C)C)O2", "note": "(stereo not given) [Tocopherol succinate]", "H1.0 immunofluorescence intensity": 102},
      {"smiles": "COC(=O)CNC(=O)C(=O)OC", "note": "[methyl 2-(2-methoxy-2-oxoethylamino)-2-oxoacetate]", "H1.0 immunofluorescence intensity": 101},
      {"smiles": "CS(=O)(=O)CCNCc1nc(-c2ccc3ncnc(Nc4ccc(OCc5cccc(F)c5)c(Cl)c4)c3c2)cs1.Cl.Cl", "H1.0 immunofluorescence intensity": 136},
      {"smiles": "CCCc1c(OCCCCc2nn[nH]n2)ccc(C(C)=O)c1O", "H1.0 immunofluorescence intensity": 105},
      {"smiles": "CC1CNc2c(cccc2S(=O)(=O)NC(CCCN=C(N)N)C(=O)N2CCC(C)CC2C(=O)O)C1", "note": "(stereo not given) [Argatroban]", "H1.0 immunofluorescence intensity": 112},
      {"smiles": "C[n+]1cccc(C(=O)O)c1.[Cl-]", "H1.0 immunofluorescence intensity": 92.9},
      {"smiles": "CCC1=CC2CN(C1)Cc1c([nH]c3ccccc13)C(C(=O)OC)(c1cc3c(cc1OC)N(C)C1C(O)(C(=O)OC)C(OC(C)=O)C4(CC)C=CCN5CCC31C54)C2", "note": "(stereo not given) [Vinorelbine]", "H1.0 immunofluorescence intensity": "153 (active)"},
      {"smiles": "Cn1ccnc1", "note": "[1-Methylimidazole]", "H1.0 immunofluorescence intensity": 98.9},
      {"smiles": "C=CC(C)(O)CCC1C(C)(O)CCC2C(C)(C)CCCC21C", "note": "(stereo not given) [Sclareol]", "H1.0 immunofluorescence intensity": 94.7},
      {"smiles": "CCOP(=O)(OCC)C(=Cc1cc(C(C)(C)C)c(O)c(C(C)(C)C)c1)P(=O)(OCC)OCC", "H1.0 immunofluorescence intensity": 124},
      {"smiles": "OCC1OC(n2cnc3c(NC4CCCC4)nc(Cl)nc32)C(O)C1O", "note": "(stereo not given) [2-Chloro-N6-cyclopentyladenosine]", "H1.0 immunofluorescence intensity": 80.9},
      {"smiles": "Nc1ccn(C2CCC(CO)O2)c(=O)n1", "note": "(stereo not given) [2',3'-dideoxycytidine]", "H1.0 immunofluorescence intensity": 87.7},
      {"smiles": "CC(C)C(CO)Nc1nc(Nc2ccc(C(=O)O)c(Cl)c2)c2ncn(C(C)C)c2n1", "note": "(stereo not given)", "H1.0 immunofluorescence intensity": 115},
      {"smiles": "COc1ccc(CC2c3cc(OC)c(OC)cc3CC[N+]2(C)C)cc1OC.[I-]", "note": "(stereo not given) [Laudanosine methiodide]", "H1.0 immunofluorescence intensity": 93.6},
      {"smiles": "CC(=O)O.CSC(N)=NCCCC(N)C(=O)O", "note": "[S-Methyl-L-thiocitrulline acetate]", "H1.0 immunofluorescence intensity": 97.5},
      {"smiles": "COc1cc(Nc2c(C#N)cnc3cc(OCCCN4CCN(C)CC4)c(OC)cc23)c(Cl)cc1Cl", "note": "[Bosutinib]", "H1.0 immunofluorescence intensity": 39.6},
      {"smiles": "Cl.Cl.NCCNc1ncc(C(N)=O)c(Nc2cccc(C(F)(F)F)c2)n1.O.O", "note": "[Syk Inhibitor II]", "H1.0 immunofluorescence intensity": "148 (active)"},
      {"smiles": "CS(=O)(=O)CCNCc1ccc(-c2ccc3ncnc(Nc4ccc(OCc5cccc(F)c5)c(Cl)c4)c3c2)o1.Cc1ccc(S(=O)(=O)O)cc1.Cc1ccc(S(=O)(=O)O)cc1", "note": "[Lapatinib ditosylate]", "H1.0 immunofluorescence intensity": 110},
      {"smiles": "CCCOc1cc2c(cc1\\C(C)=C/C=C/C(C)=C/C(=O)O)C(C)(C)CCC2(C)C", "H1.0 immunofluorescence intensity": 95.9},
      {"smiles": "CCOC(=O)C1=C(C)NC(=S)NC1c1cccc(O)c1", "note": "(stereo not given) [Monastrol]", "H1.0 immunofluorescence intensity": 97.1},
      {"smiles": "Cl.NC1C=CC=C(C(=O)O)C1", "note": "(stereo not given) [Gabaculine hydrochloride]", "H1.0 immunofluorescence intensity": 105},
      {"smiles": "O=c1[nH]c(=O)n(C2CC(O)C(CO)O2)cc1I", "note": "(stereo not given) [Idoxuridine]", "H1.0 immunofluorescence intensity": 121},
      {"smiles": "O=C(O)COC(=O)Cc1ccccc1Nc1c(Cl)cccc1Cl", "note": "[Aceclofenac]", "H1.0 immunofluorescence intensity": 103},
      {"smiles": "C=C1C(=O)C23C(O)C1CCC2C12COC3(O)C(O)C1C(C)(C)CCC2O", "note": "(stereo not given) [Rubescensin A]", "H1.0 immunofluorescence intensity": 100},
      {"smiles": "CC(C)C[C@@H](C(=O)O)c1cc(-c2ccc(C(F)(F)F)cc2)cc(-c2ccc(C(F)(F)F)cc2)c1", "H1.0 immunofluorescence intensity": 115},
      {"smiles": "Cl.N=C(N=C(N)N)N1CCOCC1", "note": "[Moroxydine.HCl]", "H1.0 immunofluorescence intensity": 88.6},
      {"smiles": "NC(=O)C1=CN(C2OC(COP(=O)([O-])OP(=O)([O-])OCC3OC(n4cnc5c(N)ncnc54)C(OP(=O)([O-])[O-])C3O)C(O)C2O)C=CC1.[Na+].[Na+].[Na+].[Na+]", "note": "(stereo not given) [NADPH tetrasodium]", "H1.0 immunofluorescence intensity": 99.1},
      {"smiles": "Br.CN1C2CCC1CC(OC(=O)C(O)c1ccccc1)C2", "note": "(stereo not given)", "H1.0 immunofluorescence intensity": 94.6},
      {"smiles": "COc1cc2nccc(Oc3ccc(NC(=O)Nc4ccc(F)cc4F)c(F)c3)c2cc1OC", "H1.0 immunofluorescence intensity": 108}
    ]}
  ]
}
